Source: PubChem BioAssay
Activity calls are given as the source filed them. Unless noted, how the calls were made is not given here.

Columns and labels:
[1] = test system: Wnt5a (protein binding on small-molecule microarray); assay: Wnt5a binders on small-molecule microarray, primary screen, biophysical, 635/667 nm fluorescence (AID 1142); conditions: 635 nm fluorescence, higher = more signal;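 further: fluorescence read at 667 nm with signal to noise per printed feature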
[2] = cell viability in Huh7 cells, primary screen, cytotoxicity control for HCV replication inhibitor project, CellTiter-Glo luminescence, basal, 48 h (AID 1143); conditions: Huh7 HCV replicon, higher = more signal, called active from +8 up or from −8 down;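 further: Huh7 hepatoma cells carrying a hepatitis C replication reporter with no stimulus; test concentration not given here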
[3] = P. aeruginosa biofilm formation inhibitors, primary screen, PAO1 strain, BacTiter-Glo luminescence, LB-PBS (AID 1144); conditions: 12 h, higher = more signal
[4] = CREB reporter modulators without forskolin, primary screen, cell-based, PC12, CRE-LacZ reporter, unstimulated (AID 1145); conditions: no forskolin, luminescence, 4.5 h, higher = more signal, called active from +8 up or from −8 down
[5] = CREB reporter modulators under forskolin, primary screen, cell-based, PC12, CRE-LacZ reporter, forskolin-stimulated (AID 1146); conditions: luminescence, 4.5 h, higher = more signal, called active from +8 up or from −8 down;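 further: PC12 cells with 6xCRE LacZ reporter stimulated by forskolin 10 µM; beta-galactosidase reporter signal reflecting CREB driven transcription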
[6] = molecular target: Streptavidin (Streptomyces avidinii) (UniProt P22629); assay: streptavidin binders on small-molecule microarray, primary screen, artefact control for SMM compound annotation, biophysical, 635/667 nm fluorescence (AID 1147); conditions: streptavidin binding, higher = more signal;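 further: signal reflects streptavidin binding to arrayed compounds as a control protein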
Chain of Streptavidin (Streptomyces avidinii) (P22629 whole entry, looked up): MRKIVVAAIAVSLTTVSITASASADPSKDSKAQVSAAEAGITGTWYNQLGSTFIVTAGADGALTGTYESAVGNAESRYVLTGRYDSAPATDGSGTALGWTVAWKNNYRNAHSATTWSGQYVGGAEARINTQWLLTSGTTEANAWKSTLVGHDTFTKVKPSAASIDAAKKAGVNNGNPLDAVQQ

[7] = small-molecule binders of probe aInhba, primary screen, biochemical, small-molecule microarray, 635/667 nm fluorescence (AID 1148); conditions: higher = more signal;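 further: score merges 667nm spot fluorescence with signal-to-noise for antibody binding to printed compounds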
Torsin-1A (Homo sapiens) [8] = molecular target: Torsin-1A (Homo sapiens) (UniProt O14656); assay: torsin A binders from cell lysate, primary screen, small-molecule microarray, wild-type, 635/667 nm (AID 1149); conditions: COS7 hTOR1A-WT lysate, 635 nm fluorescence, higher = more signal
Chain of Torsin-1A (Homo sapiens) (O14656 whole entry, looked up): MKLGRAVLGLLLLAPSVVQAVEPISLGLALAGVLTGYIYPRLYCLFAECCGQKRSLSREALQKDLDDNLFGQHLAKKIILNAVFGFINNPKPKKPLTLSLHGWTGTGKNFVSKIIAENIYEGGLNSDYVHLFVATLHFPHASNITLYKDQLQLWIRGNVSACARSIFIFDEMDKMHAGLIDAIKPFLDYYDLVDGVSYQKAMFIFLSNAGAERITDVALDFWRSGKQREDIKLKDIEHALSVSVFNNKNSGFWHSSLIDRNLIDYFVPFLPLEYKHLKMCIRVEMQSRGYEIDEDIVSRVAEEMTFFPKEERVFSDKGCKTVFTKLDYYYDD

Torsin-1A (Homo sapiens) [9] = molecular target: Torsin-1A (Homo sapiens) (UniProt O14656); assay: small-molecule binders of mutant TOR1A in lysate, primary screen, cell lysate, small-molecule microarray, COS7 lysate, 635/667 nm fluorescence (AID 1150); conditions: COS7 hTOR1A mutant lysate, 635 nm fluorescence, higher = more signal;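 further: score pools 667 nm emission and signal to noise measuring lysate protein binding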
[10] = test system: Sonic hedgehog protein (Shh); assay: small-molecule binders of Shh protein, primary screen, biochemical, small-molecule microarray, 635/667 nm fluorescence (AID 1151); conditions: small-molecule microarray binding, 635 nm fluorescence; higher = more signal;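 further: Shh protein binding to compounds spotted on small-molecule microarray slides; score combines spot fluorescence intensity with signal-to-noise across triplicate slides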
[11] = E. coli DRC41 culture turbidity changes, primary screen, E. coli filamentation inducer project, strain DRC41, OD650, 48 h (AID 1152);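 further: E. coli MC1000 strain DRC41 lacking acrAB efflux pump and sulA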; conditions: E. coli DRC41 (acrAB sulA), higher = more signal, called active from +8 up or from −8 down
[12] = small-molecule binders of probe aLefty1, primary screen, biochemical, small-molecule microarray, 635/667 nm fluorescence (AID 1153); conditions: higher = more signal;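 further: score merges spot fluorescence with signal-to-noise ratio from the scanned slide images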
[13] = PSAC antagonists in infected red cells, primary screen, cell-based, P. falciparum Indochina, OD700, 1 h (AID 1154); conditions: P. falciparum Indochina infected RBC osmotic lysis, higher = more signal, called active from +8 up or from −8 down
[14] = PSAC antagonists in infected red cells, primary screen, cell-based, P. falciparum Indochina, OD700, 2 h (AID 1155);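 further: lysis reports solute entry through the parasite surface anion channel PSAC; channel blockers reduce lysis of infected cells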; conditions: P. falciparum Indochina infected erythrocytes, osmotic lysis OD700; higher = more signal, called active from +8 up or from −8 down
[15] = osmotic lysis modulators in infected erythrocytes, primary screen, PSAC antagonist project, cell-based, P. falciparum Indochina, OD700, 3 h (AID 1156); conditions: higher = more signal, called active from +8 up or from −8 down
[16] = PSAC antagonists in infected red cells, primary screen, cell-based, P. falciparum Indochina, OD700, 18 h (AID 1157); conditions: P. falciparum Indochina infected erythrocytes, osmotic lysis OD700, 18 h; higher = more signal, called active from +8 up or from −8 down
[17] = modulators of S6 phosphorylation in cells, primary screen, cell-based, A549, cytoblot, luminescence, serum-stimulated (AID 1158); conditions: A549 phospho-S6 cytoblot, 5 h, higher = more signal;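 further: serum-stimulated A549 lung adenocarcinoma cells; signal is phosphorylated S6 detected by cytoblot immunostaining with HRP secondary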
[18] = molecular target: NADPH oxidase 2 (Homo sapiens) (UniProt P04839); assay: NOX2-dependent H2O2 signal modulators, primary screen, NOX inhibitor project, cell-based, HEK293-NOX2, PMA-stimulated, Amplex Red fluorescence (AID 1159); conditions: 45 min, higher = more signal, called active from +8 up or from −8 down; further: test concentration not given here
Chain of NADPH oxidase 2 (Homo sapiens) (P04839 whole entry, looked up): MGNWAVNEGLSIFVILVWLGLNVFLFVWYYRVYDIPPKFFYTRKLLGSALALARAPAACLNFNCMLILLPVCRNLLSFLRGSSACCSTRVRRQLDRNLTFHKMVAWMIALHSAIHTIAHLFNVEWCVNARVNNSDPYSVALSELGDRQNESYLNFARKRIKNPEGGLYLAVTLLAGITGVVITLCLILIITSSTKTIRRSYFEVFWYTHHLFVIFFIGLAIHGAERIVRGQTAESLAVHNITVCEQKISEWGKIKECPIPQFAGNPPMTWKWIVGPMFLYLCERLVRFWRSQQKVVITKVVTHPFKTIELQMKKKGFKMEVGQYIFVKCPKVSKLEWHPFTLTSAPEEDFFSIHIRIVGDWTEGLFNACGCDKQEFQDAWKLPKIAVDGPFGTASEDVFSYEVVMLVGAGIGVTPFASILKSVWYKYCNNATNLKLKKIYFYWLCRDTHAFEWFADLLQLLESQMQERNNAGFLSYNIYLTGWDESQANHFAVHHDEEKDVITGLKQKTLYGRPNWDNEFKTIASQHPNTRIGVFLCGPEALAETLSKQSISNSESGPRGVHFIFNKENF

[19] = molecular target: NADPH oxidase 4 (Homo sapiens) (UniProt Q9NPH5); assay: NOX4-dependent H2O2 signal modulators, primary screen, NOX inhibitor project, cell-based, HEK293-NOX4, tetracycline-induced, Amplex Red fluorescence (AID 1160); conditions: 45 min, higher = more signal, called active from +8 up or from −8 down
Chain of NADPH oxidase 4 (Homo sapiens) (Q9NPH5 whole entry, looked up): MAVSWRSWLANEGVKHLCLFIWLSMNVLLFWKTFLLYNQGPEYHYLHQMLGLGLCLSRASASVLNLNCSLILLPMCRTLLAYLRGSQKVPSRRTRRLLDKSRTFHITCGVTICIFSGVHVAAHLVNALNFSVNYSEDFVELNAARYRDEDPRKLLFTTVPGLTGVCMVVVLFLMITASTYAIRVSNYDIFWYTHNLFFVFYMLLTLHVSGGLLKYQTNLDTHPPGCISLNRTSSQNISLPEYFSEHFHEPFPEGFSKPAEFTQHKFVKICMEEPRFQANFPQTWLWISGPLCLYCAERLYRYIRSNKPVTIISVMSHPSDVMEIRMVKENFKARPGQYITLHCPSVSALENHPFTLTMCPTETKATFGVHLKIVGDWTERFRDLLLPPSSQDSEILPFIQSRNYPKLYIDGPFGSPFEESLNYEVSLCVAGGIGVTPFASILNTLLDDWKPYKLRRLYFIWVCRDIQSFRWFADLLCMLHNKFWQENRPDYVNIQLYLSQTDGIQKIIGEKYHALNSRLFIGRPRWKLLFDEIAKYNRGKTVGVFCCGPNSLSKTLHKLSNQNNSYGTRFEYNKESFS

[20] = molecular target: NADPH oxidase 5 (Homo sapiens) (UniProt Q96PH1); assay: NOX5-dependent H2O2 signal modulators, primary screen, NOX inhibitor project, cell-based, HEK293-NOX5, Amplex Red fluorescence (AID 1161); conditions: HEK293-NOX5, ionomycin, 45 min, higher = more signal
Chain of NADPH oxidase 5 (Homo sapiens) (Q96PH1 whole entry, looked up): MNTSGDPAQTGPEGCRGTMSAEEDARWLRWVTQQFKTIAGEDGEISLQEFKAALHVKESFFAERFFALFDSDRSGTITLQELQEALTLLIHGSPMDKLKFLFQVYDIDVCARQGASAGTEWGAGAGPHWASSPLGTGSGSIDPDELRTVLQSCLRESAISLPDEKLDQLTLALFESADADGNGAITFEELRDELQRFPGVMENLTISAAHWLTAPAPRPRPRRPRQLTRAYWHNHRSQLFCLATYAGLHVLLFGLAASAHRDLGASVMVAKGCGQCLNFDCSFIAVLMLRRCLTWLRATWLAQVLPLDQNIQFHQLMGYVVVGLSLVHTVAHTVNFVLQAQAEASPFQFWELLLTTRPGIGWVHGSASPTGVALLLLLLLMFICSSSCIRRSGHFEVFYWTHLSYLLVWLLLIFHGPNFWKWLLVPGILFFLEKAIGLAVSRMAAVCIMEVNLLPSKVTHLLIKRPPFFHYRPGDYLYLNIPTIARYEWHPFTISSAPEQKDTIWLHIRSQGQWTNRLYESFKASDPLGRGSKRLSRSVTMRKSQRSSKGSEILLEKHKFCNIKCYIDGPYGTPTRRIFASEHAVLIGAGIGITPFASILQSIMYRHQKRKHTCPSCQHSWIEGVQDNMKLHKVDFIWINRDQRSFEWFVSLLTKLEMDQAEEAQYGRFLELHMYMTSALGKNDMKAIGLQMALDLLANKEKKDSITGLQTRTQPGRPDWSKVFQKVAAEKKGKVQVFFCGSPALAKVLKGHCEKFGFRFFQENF

Structure (SMILES) | composite z-score [1] | z-score [2] | z-score [3] | z-score [4] | z-score [5] | composite z-score [6] | composite z-score [7] | composite z-score (Torsin-1A (Homo sapiens) [8]) | composite z-score (Torsin-1A (Homo sapiens) [9]) | composite z-score [10] | z-score [11] | composite z-score [12] | z-score [13] | z-score [14] | z-score [15] | z-score [16] | z-score [17] | z-score [18] | z-score [19] | z-score [20]
[N-]=[N+]=Nc1ccccc1[C@@H]1OC(c2ccc(OCCCO)cc2)=N[C@]1(Cc1ccccc1)C(=O)N1CCOCC1 | 0.546 | -3.97 (inactive) | 0.617 (inactive) | 1.56 (inactive) | -1.42 (inactive) | 1.35 | 0.0658 | 0.311 | 0.58 | -0.3 | 0.123 (inactive) | 0.391 | 31.8 (active) | 32.1 (active) | 2.51 (inactive) | 3.91 (inactive) | -0.37 | -0.507 (inactive) | -0.36 (inactive) | -1.77
C#C[C@H](O[Si](C#Cc1ccc(Oc2ccccc2)cc1)(C(C)C)C(C)C)c1ccccc1 | 0.0942 | -0.868 (inactive) | -0.0203 (inactive) | 0.498 (inactive) | 1.7 (inactive) | 0.145 | -0.082 | 1.38 | 0.122 | 0.21 | -0.425 (inactive) | -0.104 | 0.353 (inactive) | 0.787 (inactive) | -2.03 (inactive) | -0.206 (inactive) | -0.305 | -1.03 (inactive) | -2.59 (inactive) | -3.04
C[N+](C)(C)CCCCNC(=O)[C@H]1C[C@H]2C(=O)N3CCC[C@H]3C(=O)N2[C@H]1c1cccc(OCCO)c1 | 0.0504 | 0.254 (inactive) | -0.148 (inactive) | -0.667 (inactive) | -0.359 (inactive) | -0.704 | 0.0569 | -0.215 | 0.678 | 2 | 0.364 (inactive) | 0.0861 | 3.34 (inactive) | 0.503 (inactive) | -0.78 (inactive) | 0.277 (inactive) | -0.555 | -1.52 (inactive) | 0.00366 (inactive) | -1.41
COCCOC(=O)N1C(=O)[C@@]2(c3cc(C#CCC(C(=O)OC)C(=O)OC)ccc31)[C@H](C(=O)Nc1nc3ccccc3s1)[C@H]1C(=O)O[C@H](c3ccccc3)[C@H](c3ccccc3)N1[C@@H]2c1ccccc1OCCO | 0.346 | -3.81 (inactive) | -1.12 (inactive) | -0.141 (inactive) | 0.401 (inactive) | 0.487 | 0.0711 | 0.776 | 0.456 | 1.13 | 0.275 (inactive) | 0.212 | 11.2 (active) | 2.85 (inactive) | 0.599 (inactive) | 2.31 (inactive) | 0.0413 | 0.652 (inactive) | 0.671 (inactive) | 0.234
COc1ccc([C@H]2OC[C@@H]3C[C@@H](Cc4ccccc4)C(=O)N32)cc1 | 0.157 | -0.316 (inactive) | 1.01 (inactive) | 0.978 (inactive) | 0.627 (inactive) | -0.679 | -0.0403 | 0.656 | 0.556 | 1.33 | -0.783 (inactive) | 0.25 | 2.1 (inactive) | 0.0371 (inactive) | -0.59 (inactive) | 0.308 (inactive) | -0.597 | 1.25 (inactive) | 0.524 (inactive) | -0.604
CCCCCCc1nc(-c2ccc(OC)nc2)cc2c1[Si](C(C)C)(C(C)C)O[C@H]2c1ccccc1 | 0.323 | -0.295 (inactive) | 0.0731 (inactive) | 0.773 (inactive) | 0.03 (inactive) | 0.111 | 0.136 | 0.0114 | -0.234 | 1.21 | -1.03 (inactive) | -0.0559 | 0.614 (inactive) | 0.139 (inactive) | 0.245 (inactive) | -0.353 (inactive) | -0.168 | 0.0155 (inactive) | -0.95 (inactive) | -1.64
CC1CC/C=C\[C@H]2OC34C=CCN(C(C)(C)C)C(=O)[C@H]3N(CCO)C(=O)[C@@H]4C2C(=O)O1 (stereo not given in full) | -0.276 | -0.973 (inactive) | -0.0996 (inactive) | -0.753 (inactive) | -0.237 (inactive) | -1.59 | -0.171 | -2.34 | -2.49 | -0.0338 | 0.583 (inactive) | -0.0611 | 2.16 (inactive) | 0.518 (inactive) | -0.474 (inactive) | 0.31 (inactive) | 0.615 | 1.36 (inactive) | 0.126 (inactive) | 2.57
COc1ccc(C(O)C2C=CC3C(=O)N(Cc4ccccc4)C(=O)C3N2n2cnnc2)cc1OCc1ccccc1 (stereo not given) | 0.0401 | -2.81 (inactive) | -2.01 (inactive) | -0.424 (inactive) | -0.0263 (inactive) | 0.296 | -0.0962 | -0.476 | 0.562 | -0.733 | 0.209 (inactive) | 0.142 | 1.3 (inactive) | 0.0118 (inactive) | 0.372 (inactive) | -1.82 (inactive) | 1.42 | -0.361 (inactive) | -0.079 (inactive) | 0.384
